Each structure is given as a SMILES string. About 83,000 compounds went through this panel and 20% of them were active in at least one assay; those are over-represented in the sample as a whole.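 In brief: 96-well plates, 48 h treatment, single concentration, percent growth endpoint.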 Values without a mark were called inactive. Rule for the calls: active = growth percent below 10; inactive = the rest.

31 compounds from PubChem BioAssay (NCI) can be followed below.

For this assay, the system named is SK-MEL-28 melanoma. Put plainly: NCI-60 one-dose screen, 48 h (100 = growth as untreated, 0 = no growth, -100 = all killed). To be noted: 10 µM unless noted.
`NC(=O)N1N=C(c2cc3ccccc3oc2=O)CC1c1cn(-c2ccccc2)nc1-c1ccc(Cl)cc1` (stereo unspecified): the growth is 60.1%.
Turning to `COc1cnc2c(c1)C(=O)c1c-2n(CCCNCC2CC2)c(=O)c2cc(F)ccc12`, the growth was 22.8%.
Under `O=C(Nc1cc(F)cc2cccnc12)c1cnc(N2CCOCC2)cn1` stands 77.4%; under `O=C1[C@H]2Cc3c([nH]c4ccccc34)[C@@H](c3c(Cl)cccc3Cl)N2C(=O)CN1C1CCN(Cc2ccccc2)CC1`, 93.1%; under `COc1cc(/C=N/n2cnc3oc(-c4ccccc4)cc3c2=N)cc(CN2CCN(C)CC2)c1O`, 94.1%.
For the compound `Oc1ccc(-c2nnc(SCc3ccc(O)c4ncccc34)n2-c2ccccc2)cc1`, the growth was 17%.
For the compound `COc1ccc(OC)c([C@H]2c3[nH]c4ccccc4c3C[C@H]3C(=O)N(CCCCCCC(=O)NO)CC(=O)N23)c1`, the growth is 75.2%.
Consider `O=C1[C@@H]2Cc3c([nH]c4ccccc34)[C@H](c3c(Cl)cccc3Cl)N2C(=O)CN1C1CCN(Cc2c(F)cccc2F)CC1`, for which the growth was 75%.
Under `O=C(CCCCCCN1CC(=O)N2[C@@H](c3cccc(Cl)c3)c3[nH]c4ccccc4c3C[C@H]2C1=O)NO` stands 40.2%.
Under `CC(C)N=C(N/C(N)=N/c1nc2ccccc2s1)NC(C)C` stands 74.6%; under `CCCCOc1ccc(S(=O)(=O)N2CCN(c3nccc(N4CCOCC4)n3)CC2)cc1`, 21.1%; under `O=C(NCCCNc1cc(-c2cn(-c3ccccc3)nc2-c2cccc(O)c2)ccn1)Nc1cc(C(F)(F)F)cc(C(F)(F)F)c1`, 83.7%.
As to `O=[N+]([O-])c1ccc(-c2nnc(SCc3ccc(O)c4ncccc34)n2-c2ccccc2)cc1`, the growth was 43.4%.
For `COc1cc2cc(Oc3ccc(NC(=O)Nc4cccc(C(F)(F)F)c4)cc3)c(C)nc2cc1OCCN(C)C`, the growth was 91.6%.
`N/C(=N\c1nc2ccc([N+](=O)[O-])cc2s1)C(Cl)(Cl)Cl`: the growth was 72.2%.
As for `COc1ccc(-c2ccnc3c(C#N)c(Nc4ccccc4)nn23)cc1OC`, the growth is 90.7%.
For the compound `Nc1c(C(=O)c2ccccc2)sc2nc(-c3cnccn3)cc(-c3cccs3)c12`, the growth is 106%.
Regarding `C/C(=C(/C)C1CC1CCN(C(=O)c1ccccn1)S(=O)(=O)c1ccc(C)cc1)C1CCCCC1` (stereo unspecified), the growth is 97.3%.
On to `Oc1ccc(CSc2nnc(-c3ccccc3)n2-c2ccccc2)c2cccnc12`, for which the growth is 17.7%.
Under `Oc1ccc(CSc2nnc(-c3ccc(Oc4ccccc4)cc3)n2-c2ccccc2)c2cccnc12` stands 14.6%.
As to `O=C(CSc1ccc(-c2nc3ccccc3[nH]2)cn1)N1CCN(c2ccccc2F)CC1`, the growth was 87.8%.
Take `COc1cc2cc(Oc3ccc(NC(=O)c4cccc(C(F)(F)F)c4)cc3)c(C)nc2cc1OCCN(C)C`: the growth is 72.2%.
For the compound `CCCC(=O)NC(c1cccnc1)c1cc(C(C)=O)c2cccnc2c1O` (stereo unspecified), the growth is 34.1%.
As for `O=C(CCCCCCN1CC(=O)N2[C@@H](c3ccc(Cl)c(F)c3)c3[nH]c4ccccc4c3C[C@H]2C1=O)NO`, the growth is 86.2%.
Consider `O=C1NC(=O)/C(=C/c2ccc(OCc3cc4ccccc4nc3Cl)cc2)S1`, for which the growth was 104%.
On to `Oc1ccc(CSc2nnc(-c3ccncc3)o2)c2cccnc12`, for which the growth is 39.7%.
Regarding `COc1ccc(C2C(C#N)=C(N)Oc3c2sc2ccc(C)cc32)cc1` (stereo unspecified), the growth was 55.6%.
Regarding `Oc1ccc(CSc2nnc(-c3ccncc3)n2-c2ccccc2)c2cccnc12`, the growth is 29.4%.
Under `Oc1ccc(CSc2nnc(-c3cnccn3)n2-c2ccccc2)c2cccnc12` stands 32.5%.
As for `O=C(COc1ccc(/C=C2\SC(=O)NC2=O)cc1)Nc1ccc(C(=O)/C=C/c2cc3ccccc3nc2Cl)cc1`, the growth was 99.2%.
In the case of `COc1ccc(N2CCN(C(=O)CSc3ccc(-c4nc5cc(C)c(C)cc5[nH]4)cn3)CC2)cc1`, the growth was 74.4%.
